According to PubChem BioAssay AID686979 (National Center for Advancing Translational Sciences (NCATS), 2013):
Screen size: about 420,000 compounds; about 50,000 (12%) were called active. Where a call stands in place of a potency, no number is given. Inconclusive results (about 26%) are left out. The full list was thinned out, with actives kept by preference. A number with no mark means an inactive call. Calls come from the whole dose curve; as a rule, active = well fitted inhibition curve with a large enough effect; inconclusive = small, poorly fitted or top-dose-only effect; inactive = flat fitted curve, though single readings scatter.

assay: qHTS for Inhibitors of human tyrosyl-DNA phosphodiesterase 1 (TDP1): qHTS in cells in presence of CPT; conditions: chicken DT40 Tdp1-/-;hTDP1 cells + 20 nM CPT, ATP luminescence, 48 h; series mostly up to 46.2 µM; note: nearly all actives have a fitted effect of over 55% in size
Outline: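 Cell growth measured by CellTiter-Glo luminescence after a minimum 48 h, 37 C compound exposure with 20 nM CPT in Tdp1-knockout DT40 cells stably expressing hTDP1, seeded 400/well; qHTS titration format.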
Potency is the fitted concentration of half-maximal effect.

SMILES | Potency | activity change, negative = growth inhibition
Cc1cc(C)c(NC(=O)CN2C(=O)NC(Cc3ccccc3)C2=O)c(C)c1 (stereo not given) | inactive | 
O=C(CCS(=O)(=O)c1ccccc1Cl)Nc1ccc(S(=O)(=O)Nc2ncccn2)cc1 | inactive | 
Cc1cc(NS(=O)(=O)c2ccc(NC(=O)C(C)Oc3cccc(C)c3C)cc2)nc(C)n1 (stereo not given) | inactive | 
CCOc1ccc(NC(=O)Cn2cc(C(=O)c3ccc(C)cc3)c(=O)c3cc4c(cc32)OCCO4)cc1 | inactive | 
CN[C@@H]1[C@H](O[C@H]2[C@H](O[C@H]3[C@H](O)[C@@H](O)[C@H](N=C(N)N)[C@@H](O)[C@@H]3N=C(N)N)O[C@@H](C)[C@]2(O)CO)O[C@@H](CO)[C@H](O)[C@H]1O | inactive | 
CCOc1ccccc1Nc1ccc2nonc2c1[N+](=O)[O-] | inactive | 
COc1cccc(NC(=O)c2ccc(Cn3cc([N+](=O)[O-])cn3)o2)c1 | inactive | 
CCOc1ccc(CCNC(=O)c2c(C)oc3ncn(C)c(=O)c23)cc1 | inactive | 
N#Cc1ccc(/C=C2\CCn3c2nc2cc(C(=O)O)ccc2c3=O)cc1 | inactive | 
O=C(CN1Cc2ccccc2OC(c2ccccc2)C1)N1CCCCC1c1cccnc1 (stereo not given) |  | -0.761% [at 9.04 µM]
Cc1nn(C)cc1S(=O)(=O)N1CCN(c2ccc(F)cc2)CC1 | inactive | 
Cn1c(=O)c2c(nc(CN3CCOCC3)n2Cc2ccccc2)n(C)c1=O | inactive | 
CCOc1ccc(CCNC(=O)c2cc3c(=O)n(C)c4ccccc4c3n2C)cc1 | 20.6 µM (active) | 
CCOC(=O)C1CCCN(C(=O)CSc2nnc3nc(C)cc(C)n23)C1 (stereo not given) | 25.9 µM (active) | 
Cc1cc(C)c2oc(C(=O)Nc3ccc(S(=O)(=O)N4CCCCCC4)cc3)cc(=O)c2c1 | inactive | 
CN(C)C(=O)CCc1ccc2c3c([nH]c2c1)[C@]1(CCc2ccccc2)[C@@H](C(=O)N2CCCCC2)C[C@H](CC(=O)NCCC2=CCCCC2)C(=O)N1CC3 | 8.2 µM (active) | 
COc1ccccc1CNC(=O)COC(=O)CNS(=O)(=O)c1ccc(NC(C)=O)cc1 | inactive | 
CCOc1ccc(-n2nc3ccc(NC(=O)c4ccc(OC)c(Cl)c4)cc3n2)cc1 | inactive | 
COc1ccc(S(=O)(=O)NC(=O)C2(C)CCN2C(=O)c2ccccc2CCc2ccccc2)cc1 (stereo not given) | inactive | 
O=C(Nc1ccc(S(=O)(=O)NCC2CCCO2)cc1)c1ccc(F)cc1 (stereo not given) | 14.6 µM (active) | 
COC(=O)C[C@@H]1C=C[C@@H](NC(=O)c2ccc3c(c2)OCO3)[C@@H](CO)O1 | inactive | 
Cc1ccsc1/C=N/NC(=O)Cc1cc(=O)[nH][nH]1 | inactive | 
Cc1ccc(NC(=O)CSc2nnc3[nH]c(=O)cc(C)n23)cc1Cl | inactive | 
COc1ccccc1-c1noc(CSc2nc(C)cc(=O)[nH]2)n1 | inactive | 

SMILES | Potency | activity change, negative = growth inhibition
O=C(CSc1nnc(-c2c[nH]c3ccccc23)o1)c1ccccc1 | inactive | 
S=C(Nc1ccc(Br)cc1Cl)N1CCC2(CC1)OCCO2 | inactive | 
Cc1ccc(NC(=O)NC(=O)N(C2CCCCC2)S(=O)(=O)c2ccccc2)cc1 | inactive | 
Cc1ccccc1Nc1nnc(C)c(=O)[nH]1 | inactive | 
Cc1ccc(S(=O)(=O)NCC(=O)N(CC(=O)NC(C)(C)C)Cc2cccs2)cc1 | inactive | 
CC1CCN(C(=O)C2CCN(S(=O)(=O)N3CCC4(CC3)OCCO4)CC2)CC1 | inactive | 
O=C(CNC(=O)c1ccc(F)cc1)c1ccccc1 | inactive | 
CCc1ccc(S(=O)(=O)c2nnn3c2nc(N2CCN(CC)CC2)c2sccc23)cc1 | inactive | 
Cc1nn2c(=O)cc(COC(=O)c3ccccc3NC(=O)COc3ccccc3C)nc2s1 | inactive | 
CCOc1ccc(C(=O)Nc2cccc(SC)c2)cc1 | 6.51 µM (active) | 
COc1cc(C(CC(=O)NCCC(C)C)N2Cc3ccccc3C2=O)cc(OC)c1OC (stereo not given) | inactive | 
C[C@H](NC(=O)CC[C@H]1O[C@@H](n2ccc(=O)[nH]c2=O)[C@H](O)[C@@H]1O)c1cccc2ccccc12 | inactive | 
CCC(C)C(NC(=O)C1CCC(=O)N1C(=O)OCc1ccccc1)C(=O)NC(C(=O)N1CCCC1C(N)=O)C(C)CC (stereo not given) | inactive | 
Cn1cncc1COC(=O)c1ccc(Cl)cc1 | inactive | 
Cc1ccc(C)c(N2CCN(C(=O)Cc3c(C(=O)O)c(C)cn3C)CC2)c1 | inactive | 
CC(=O)c1cc(C#N)c(N2CCCCC2)nc1C | inactive | 
CCCC(C(=O)n1nc(C)cc1C)C(NS(=O)(=O)c1ccc(C)cc1)c1ccccc1 (stereo not given) | 16.4 µM (active) | 
CCN(CC)CCCN=C(N)N | inactive | 
CC(=O)c1ccc(NC(=O)C(C)NCc2ccc(Cl)cc2)cc1 (stereo not given) | inactive | 
O=C(Nc1ccccc1Cl)NC1(C(=O)N2CCOCC2)CCCCC1 | inactive | 
CC1=C(C(=O)OCc2ccccc2)C(c2ccc(C(F)(F)F)cc2)NC(=O)N1CCCCCC(=O)O (stereo not given) | inactive | 
O=C(c1cn(-c2ccccc2)nc1-c1cccnc1)N1CCCCC1 | inactive | 
CCN(CC)CCN1C(=O)C(=O)/C(=C(/O)c2ccc(OC)c(OC)c2)C1c1ccccn1 (stereo not given) | inactive | 
Cn1cnnc1SCC(=O)Nc1ccc(N2CCOCC2)cc1 | inactive | 

SMILES | Potency | activity change, negative = growth inhibition
Cc1ccc(-c2noc(CSc3nnnn3-c3ccccc3)n2)cc1 | inactive | 
C/C(=N\NC(=O)c1cccc([N+](=O)[O-])c1)c1cccnc1 | inactive | 
CCCCCCCCCCOC(=O)C[N+](C)(C)CC1CCCCC1O (stereo not given) | inactive | 
CCOc1ccc(S(=O)(=O)N2CCC(C(=O)OCc3ccc(OC)cc3)CC2)cc1 | inactive | 
O=C(CN1C(=O)NC2(CCCCC2)C1=O)NCCc1c[nH]c2ccccc12 | inactive | 
COc1ccc(NC(=O)N(C)C[C@H]2Oc3ncc(C#C[C@@H](C)O)cc3C(=O)N([C@H](C)CO)C[C@H]2C)cc1 | inactive | 
CN(C)S(=O)(=O)c1ccc(C(=O)NCC2(N3CCOCC3)CCCCC2)cc1 | inactive | 
c1ccc(CNc2ncncc2-c2cccnc2)cc1 | inactive | 
CCOc1ccccc1C1CC(c2ccc(Cl)cc2)Nc2nc(N)nn21 (stereo not given) | 18.4 µM (active) | 
CN(CC(=O)Nc1ccccc1C(F)(F)F)C(=O)Cc1ccccc1F | inactive | 
COc1cc(OC)cc(C(=O)NCC(=O)OCc2csc(-c3ccccc3)n2)c1 | 16.4 µM (active) | 
COc1cc(NC(=O)C2=CC(c3ccco3)=NS(=O)(=O)N2C)cc(OC)c1OC | inactive | 
CC(C)c1cc(C(=O)N/N=C/C(Br)=C/c2ccccc2)n[nH]1 | 2.31 µM (active) | 
COc1ccc(-n2c(C)cc(C(=O)CN3C(=O)NC4(CCc5ccccc54)C3=O)c2C)cc1 (stereo not given) | 14.6 µM (active) | 
CCCCC(=O)N/N=C(\C)CC(=O)Nc1cc(Cl)ccc1OC | inactive | 
COc1ccccc1CNc1cc(-c2ccccc2CN(C)C)ncn1 | inactive | 
O=C1Nc2ccc(Br)cc2/C1=N/N=C/C1=C(N2CCOCC2)C(=C\c2ccccc2)/CC1 | 16.4 µM (active) | 
Cc1ccc(S(=O)(=O)CCC(=O)OCc2ccccc2)cc1 | inactive | 
O=C(Nc1c2c(nn1-c1ccccc1)CS(=O)(=O)C2)C1CCCC1 | inactive | 
CC(C)NS(=O)(=O)c1ccc(CCC(=O)N2CCOCC2)cc1 | inactive | 
COc1ccc(Br)cc1/C=N/Nc1ccc(Cl)c(C(=O)O)c1 | inactive | 
CCC1(CC)NC(=O)N(CC(=O)OCC(=O)Nc2ccc(C(F)(F)F)cc2)C1=O | inactive | 
